Measured values: the supplement of paper PMC9492666
Structures can show the parent of a compound that is named as a salt.

Key:
Details in all cases: 72 h
HCC1937 [1] = experiment: relative cell viability, compound + RSL3, vs DMSO (fraction of DMSO control); higher = less growth inhibition
MDA-MB-231 [2] = experiment: as above
HCC1937 [3] = experiment: relative cell viability, compound alone, vs DMSO (fraction of DMSO control); higher = less growth inhibition
MDA-MB-231 [4] = experiment: as above
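Throughout, for relative cell viability, compound + RSL3, vs DMSO: breast cancer cell viability read out with the CCK-8 kit after co-treatment of each compound with the ferroptosis inducer RSL3.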
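Throughout, for relative cell viability, compound alone, vs DMSO: viability read out with the CCK-8 kit in 96-well plates, screening a set of 303 compounds acting on lipid metabolism targets.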

SMILES | relative cell viability (HCC1937 [1]) | relative cell viability (MDA-MB-231 [2]) | relative cell viability (HCC1937 [3]) | relative cell viability (MDA-MB-231 [4])
CCCCCCCCCc1ccc(B(O)O)cc1 [4-Nonylphenylboronic acid] + COC(=O)c1ccc([C@H]2c3[nH]c4ccccc4c3C[C@H](C(=O)OC)N2C(=O)CCl)cc1 [RSL3] | 0.546 | 0.732 | – | –
CC(=O)c1c(C)cc2cccc(O)c2c1O [Nepodin] + COC(=O)c1ccc([C@H]2c3[nH]c4ccccc4c3C[C@H](C(=O)OC)N2C(=O)CCl)cc1 [RSL3] | 0.404 | 0.56 | – | –
N=C(N)NCCC(=O)O [3-Guanidinopropionic Acid] + COC(=O)c1ccc([C@H]2c3[nH]c4ccccc4c3C[C@H](C(=O)OC)N2C(=O)CCl)cc1 [RSL3] | 0.509 | 0.659 | – | –
O=P(O)(O)OC(CO)CO [β-Glycerol phosphate disodium salt pentahydrate] + COC(=O)c1ccc([C@H]2c3[nH]c4ccccc4c3C[C@H](C(=O)OC)N2C(=O)CCl)cc1 [RSL3] | 0.343 | 0.56 | – | –
O=S(=O)(Nc1ccc(C(O)(C(F)(F)F)C(F)(F)F)cc1)c1cccs1 + COC(=O)c1ccc([C@H]2c3[nH]c4ccccc4c3C[C@H](C(=O)OC)N2C(=O)CCl)cc1 [RSL3] | 0.617 | 0.63 | – | –
O=C(CC(C(=O)O)c1c[nH]c2ccccc12)c1ccc(F)cc1F (stereo not drawn) [Mitochonic acid 5] + COC(=O)c1ccc([C@H]2c3[nH]c4ccccc4c3C[C@H](C(=O)OC)N2C(=O)CCl)cc1 [RSL3] | 0.636 | 0.769 | – | –
CC(C)c1onc(-c2c(Cl)cccc2Cl)c1COc1ccc(/C=C/c2cccc(C(=O)O)c2)c(Cl)c1 + COC(=O)c1ccc([C@H]2c3[nH]c4ccccc4c3C[C@H](C(=O)OC)N2C(=O)CCl)cc1 [RSL3] | 0.874 | 0.699 | – | –
Cc1cnc(C(=O)NCCc2ccc(S(=O)(=O)NC(=O)NC3CCCCC3)cc2)cn1 [Glipizide] | – | – | 0.679 | 0.817
Cc1cc([N+](=O)[O-])ccc1NS(=O)(=O)c1cc(Cl)ccc1Cl | – | – | 0.579 | 0.795
C=C1C[C@]2(O)O[C@@]3(CC2=C(C)C)[C@@H](C)CC[C@@H]13 [Isocurcumenol] + COC(=O)c1ccc([C@H]2c3[nH]c4ccccc4c3C[C@H](C(=O)OC)N2C(=O)CCl)cc1 [RSL3] | 0.612 | 0.568 | – | –
COc1ccc2c(c1)CCC1C2CCC2(C)C(NCCCCCCN3C(=O)C=CC3=O)CCC12 (stereo not drawn) + COC(=O)c1ccc([C@H]2c3[nH]c4ccccc4c3C[C@H](C(=O)OC)N2C(=O)CCl)cc1 [RSL3] | 0.243 | 0.36 | – | –
O=C(CCCCCCCC(=O)NCCO)NCCO [Adelmidrol] + COC(=O)c1ccc([C@H]2c3[nH]c4ccccc4c3C[C@H](C(=O)OC)N2C(=O)CCl)cc1 [RSL3] | 0.659 | 0.651 | – | –
CC(C)(Oc1ccc(C(=O)c2ccc(Cl)cc2)cc1)C(=O)O [Fenofibric acid] + COC(=O)c1ccc([C@H]2c3[nH]c4ccccc4c3C[C@H](C(=O)OC)N2C(=O)CCl)cc1 [RSL3] | 0.536 | 0.535 | – | –
c1ccc([C@H]2CN3CCSC3=N2)cc1 [Levamisole hydrochloride] + COC(=O)c1ccc([C@H]2c3[nH]c4ccccc4c3C[C@H](C(=O)OC)N2C(=O)CCl)cc1 [RSL3] | 0.704 | 0.53 | – | –
Nc1ccc(O)c(C(=O)O)c1 [Mesalamine] + COC(=O)c1ccc([C@H]2c3[nH]c4ccccc4c3C[C@H](C(=O)OC)N2C(=O)CCl)cc1 [RSL3] | 0.635 | 0.592 | – | –
CCN(CC)C(=O)N1CCN(C)CC1 [Diethylcarbamazine citrate] + COC(=O)c1ccc([C@H]2c3[nH]c4ccccc4c3C[C@H](C(=O)OC)N2C(=O)CCl)cc1 [RSL3] | 0.61 | 0.581 | – | –
CC(C)(Oc1ccc(C(=O)c2ccc(Cl)cc2)cc1)C(=O)O [Choline Fenofibrate] + COC(=O)c1ccc([C@H]2c3[nH]c4ccccc4c3C[C@H](C(=O)OC)N2C(=O)CCl)cc1 [RSL3] | 0.469 | 0.692 | – | –
NC(=O)c1cnccn1 [Pyrazinamide] + COC(=O)c1ccc([C@H]2c3[nH]c4ccccc4c3C[C@H](C(=O)OC)N2C(=O)CCl)cc1 [RSL3] | 0.607 | 0.558 | – | –
CN(C)C(=N)NC(=N)N [Metformin hydrochloride] + COC(=O)c1ccc([C@H]2c3[nH]c4ccccc4c3C[C@H](C(=O)OC)N2C(=O)CCl)cc1 [RSL3] | 0.855 | 0.605 | – | –
